# Measured values published in the supplement of paper PMC6555819.
# System: RARa:RXR (NR concentration 270 nM, RXRa partner concentration 90 nM)
# Test: PBM binding z-score (relative to random genomic background probes); higher = stronger binding; sequences stand for … in GC…GCGATTGACAGCGTAGAATGAAGG
# Procedure, shortened: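 Custom Agilent 4×180K protein-binding microarrays carried double-stranded probes. Their 34-nt variable regions held direct-repeat seeds, single-nucleotide variants, half-site ablations and random human genomic background sequences. Arrays were incubated 1 h with ligand-free nuclear receptor dimers in PBS pH 7.4, 2% milk, 0.02% Triton X-100, 1 mM DTT, 0.2 mg/mL BSA and 0.4 mg/ml salmon testes DNA. Antibodies against each partner (one per run) detected binding, and scanned fluorescence was regression-normalized. Binding z-scores use random background probes as reference.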
row,Sequence,PBM binding z-score
1,GGAACGAGGGCAAAGCTGATAGCATCTGTCGACG,0.0386
2,CCTAGCAGGACAATCTGGGTCACTCAAGGCTTGA,1.67
3,CGAACGAGGGCATGAGTCGATAGCAAATGCCGAT,0.1
4,TAGCCTAGGTCATGCGGGCCAGTAAAGTGTCGGC,2.44
5,CGTTACGGGTCACTGACAGGTTATAGCATTTGGA,4.61
6,AGAATCAGGTTACCAAAGATCAGGGAAACGCTTG,0.359
7,CCTACTGGGCCAAAAAGGTCATCGATGCCGATAA,5.26
8,ATATGTACGTTAAGGGTCATTCAGGTTGGTTCGC,4.96
9,TCTCGGAGGATACGAAGGTCAGAGCTTTCCAGAG,1.64
10,TCATATAGGTAAAGGTGAAAGTGGAACGATATGA,2.26
11,CCTGCTAGGTCAATGGCCAGCTAAAGCAGCTCGC,1.31
12,TCGGACAGGTGAAGGTAACTCAGGTACGCAGTCG,0.44
13,TCATATAGGTAAAACGTGAAAGTCGGTGTGGTAA,0.571
14,GCAGACAGGTGAAACGCAGGTAACTCACGGTGGC,0.0228
15,CGTCCAAGGTCAGAGAGGTCAGGGAATGCCGAGT,5.44
16,GCTCGGAGGACAAGCTCAGAGCTTTGTCCGTAGA,-0.828
17,TGTAGTTGGTCACGGAGGTCACACACGACGGGTA,4.35
18,CAAACTAGGTCAAGAGGTCACAGTCCGCTTCCCG,7.64
19,CAAACTAGGTCAAGAGGTCGAAGTCCGCTTCCCG,4.93
20,GCCTACGGGTCAAAGGTTATAGCATGAATAGAAT,8.24

row,Sequence,PBM binding z-score
1,TAGCCTAGGTCATGGGCCAGCATACCACGCGAAC,2.74
2,CGAACTGGGTCATCCAGGACAGTGAATACATTGA,3.11
3,CCAGACAGGTGAAAGATAACTCAGTCTGGTACGC,0.381
4,CCTACTGGGCCATCAGGTCATTGTTATCAACGTT,2.03
5,CGAACTAGGACAAGGACAGTGAATCTCCGCACGC,0.0939
6,CAGCCTAGGTCACGGCCAGTATAGGAGGAACGTT,3.45
7,TCATATAGGTAAATGCTAGGTGAAAGCCCGATCT,1.05
8,GCTCGGACGACAAGGTCAGAGCTTTGTCCGTAGA,2.24
9,CAAGCTAGGTCACGAAAGGTCAAAGTCGAATGAC,7.85
10,TAGGCTAGGTCATGGGCCAGTATACCACGCGAAC,2.78
11,GCAGACAGGTGAAACGCAGGTAAATCAGGGTGGC,0.514
12,CCTTACGGGTCAAGGTTATTGCACGGGTGGTACG,4.2
13,ACTGACAGGTGATGAAGGTAACTCAGGCTATCAT,-0.039
14,CAAACTAGGTCATCGGAAGGTCAAAGTCCGCATG,6.84
15,CAAACTAGGTAACGAAAGGTCAAAGTCGAATGAC,5.55
16,TCTCGGAGGACCCGAAGGTCAGAGCTTTCCAGAG,1.89
17,AACACAGGGTCATCGTAGGCCAGAGTACGCACAG,4.91
18,AGAATGAGGTTATTAAGATCCGGGAATTGCGGTC,1.28
19,TCATATAGGTAAATGCTAGATGAAAGTCCGATCT,0.328
20,CCTGCTAGGTCATGGTAAGCTAATCTACAGTATG,2.32
